# Results taken from publication PMC5540273 (PLoS ONE, 2017).
# Several values for one entry are separate records, joined by “and”; a condition that tells them apart may be missing. Equal entries are not always repeated. Where two headings read alike, the source gives them in different places.
# Key:
# PRKCQ = conditions: n = 1
# PRKD1 = conditions: concentration: 1 μM, replicates: in singlicate; n = 1
# PRKD2 = conditions: n = 1
# PRKD3 = conditions: n = 1
# PRKG1 = conditions: n = 1
# PRKG2 = conditions: n = 1
# PRKR = system: T1, PRKR; conditions: n = 1
# T1 construct: gene EIF2AK2
# PRKX = conditions: n = 1
# PRP4 = conditions: n = 1
# PYK2 = system: T2, PYK2; conditions: n = 1
# T2 construct: gene PTK2B
# QSK = conditions: n = 1
# RAF1 = conditions: n = 1
# RET = conditions: n = 1
# RIOK1 = conditions: n = 1
# RIOK2 = conditions: n = 1
# RIOK3 = conditions: n = 1
# RIPK1 = conditions: n = 1
# RIPK2 = conditions: n = 1
# RIPK4 = conditions: n = 1
# RIPK5 = conditions: concentration: 1 μM, replicates: in singlicate; n = 1
# [1] = concentration: 1 μM, replicates: in singlicate
# [2] = concentration: 1 μM,replicates: in singlicate, 1 µM
# 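Also: KINOMEscan kinase panel screen.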
smiles,measurement,setting,value
Fc1cc(Cl)ccc1Nc1ccnc2cc(I)ccc12 [GW551191],%Inh,PRKCQ; [1],18%
same,%Inh,PRKD1,1%
same,%Inh,PRKD2; [1],0%
same,%Inh,PRKD3; [1],0%
same,%Inh,PRKG1; [1],5%
same,%Inh,PRKG2; [1],0%
same,%Inh,PRKR; [1],0%
same,%Inh,PRKX; [1],0%
same,%Inh,PRP4; [1],13%
same,%Inh,PYK2; [1],1%
same,%Inh,QSK; [1],37%
same,%Inh,RAF1; [1],10%
same,%Inh,RET; [1],53%
same,%Inh,RIOK1; [1],31%
same,%Inh,RIOK2; [1],0%
same,%Inh,RIOK3; [1],19%
same,%Inh,RIPK1; [1],0%
same,%Inh,RIPK2; [1],67%
same,%Inh,RIPK4; [1],12%
same,%Inh,RIPK5,0%
Cc1cc(N2Cc3ccccc3C2)nc(Nc2ccc(S(=O)(=O)N3CCOCC3)cc2)n1.Cl [GSK1669917],%Inh,PRKCQ; [1],0%
same,%Inh,PRKD1,0%
same,%Inh,PRKD2; [1],0%
same,%Inh,PRKD3; [1],0%
same,%Inh,PRKG1; [1],0%
same,%Inh,PRKG2; [1],0%
same,%Inh,PRKR; [1],0%
same,%Inh,PRKX; [1],0%
same,%Inh,PRP4; [1],16%
same,%Inh,PYK2; [1],0%
same,%Inh,QSK; [1],2%
same,%Inh,RAF1; [1],0%
same,%Inh,RET; [1],0%
same,%Inh,RIOK1; [1],24%
same,%Inh,RIOK2; [1],0%
same,%Inh,RIOK3; [1],25%
same,%Inh,RIPK1; [1],0%
same,%Inh,RIPK2; [1],0%
same,%Inh,RIPK4; [1],98.9%
same,%Inh,RIPK5,6%
Cl.NC(=O)c1cccc(Nc2nccc(Nc3ccc(Oc4cccc(Cl)c4)c(Cl)c3)n2)c1 [GW659008],%Inh,PRKCQ; [1],0%
same,%Inh,PRKD1,0%
same,%Inh,PRKD2; [1],6%
same,%Inh,PRKD3; [1],0%
same,%Inh,PRKG1; [1],0%
same,%Inh,PRKG2; [1],3%
same,%Inh,PRKR; [1],0%
same,%Inh,PRKX; [1],15%
same,%Inh,PRP4; [1],18%
same,%Inh,PYK2; [1],15%
same,%Inh,QSK; [1],9%
same,%Inh,RAF1; [1],0%
same,%Inh,RET; [1],3%
same,%Inh,RIOK1; [1],37%
same,%Inh,RIOK2; [1],21%
same,%Inh,RIOK3; [1],23%
same,%Inh,RIPK1; [1],27%
same,%Inh,RIPK2; [1],95.8%
same,%Inh,RIPK4; [1],72%
same,%Inh,RIPK5,0%
CSc1nn2c(=O)cc(N3CCOCC3)nc2n1Cc1cccc(C(F)(F)F)c1C [GSK2363608],%Inh,PRKCQ; [2],0% and 66%
same,%Inh,PRKD1,0%
same,%Inh,PRKD2; [2],7% and 4%
same,%Inh,PRKD3; [2],21% and 0%
same,%Inh,PRKG1; [2],39% and 1%
same,%Inh,PRKG2; [2],16% and 0%
same,%Inh,PRKR; [2],5% and 0%
same,%Inh,PRKX; [2],36% and 0%
same,%Inh,PRP4; [2],32% and 12%
same,%Inh,PYK2; [2],0% and 17%
same,%Inh,QSK; [2],55% and 8%
same,%Inh,RAF1; [2],14% and 11%
same,%Inh,RET; [2],19% and 56%
same,%Inh,RIOK1; [2],37% and 10%
same,%Inh,RIOK2; [2],19% and 5%
same,%Inh,RIOK3; [2],39% and 0%
same,%Inh,RIPK1; [2],26% and 0%
same,%Inh,RIPK2; [2],0% and 14%
same,%Inh,RIPK4; [2],22% and 13%
same,%Inh,RIPK5,0%
O=C1NC(=O)C(N2CCc3ccccc32)=C1c1ccccc1Cl [SB-373598],%Inh,PRKCQ; [1],7%
same,%Inh,PRKD1,12%
same,%Inh,PRKD2; [1],3%
same,%Inh,PRKD3; [1],0%
same,%Inh,PRKG1; [1],36%
same,%Inh,PRKG2; [1],12%
same,%Inh,PRKR; [1],5%
same,%Inh,PRKX; [1],12%
same,%Inh,PRP4; [1],0%
same,%Inh,PYK2; [1],0%
same,%Inh,QSK; [1],4%
same,%Inh,RAF1; [1],25%
same,%Inh,RET; [1],3%
same,%Inh,RIOK1; [1],19%
same,%Inh,RIOK2; [1],4%
same,%Inh,RIOK3; [1],1%
same,%Inh,RIPK1; [1],0%
same,%Inh,RIPK2; [1],10%
same,%Inh,RIPK4; [1],12%
same,%Inh,RIPK5,0%
O=C(O)COc1ncnc2cc(-c3ccc4[nH]ncc4c3)sc12,%Inh,PRKCQ; [1],41%
same,%Inh,PRKD1,0%
same,%Inh,PRKD2; [1],0%
same,%Inh,PRKD3; [1],25%
same,%Inh,PRKG1; [1],17%
same,%Inh,PRKG2; [1],0%
same,%Inh,PRKR; [1],0%
same,%Inh,PRKX; [1],41%
same,%Inh,PRP4; [1],0%
same,%Inh,PYK2; [1],0%
same,%Inh,QSK; [1],0%
same,%Inh,RAF1; [1],1%
same,%Inh,RET; [1],11%
same,%Inh,RIOK1; [1],0%
same,%Inh,RIOK2; [1],16%
same,%Inh,RIOK3; [1],0%
same,%Inh,RIPK1; [1],0%
same,%Inh,RIPK2; [1],0%
same,%Inh,RIPK4; [1],30%
same,%Inh,RIPK5,6%
Cl.Oc1ccc(-c2nc(-c3ccccc3)[nH]c2-c2ccncc2)cc1 [SB-428218],%Inh,PRKCQ; [1],0%
same,%Inh,PRKD1,0%
same,%Inh,PRKD2; [1],9%
same,%Inh,PRKD3; [1],0%
same,%Inh,PRKG1; [1],12%
same,%Inh,PRKG2; [1],0%
same,%Inh,PRKR; [1],0%
same,%Inh,PRKX; [1],0%
same,%Inh,PRP4; [1],57%
same,%Inh,PYK2; [1],0%
same,%Inh,QSK; [1],0%
same,%Inh,RAF1; [1],61%
same,%Inh,RET; [1],26%
same,%Inh,RIOK1; [1],0%
same,%Inh,RIOK2; [1],0%
same,%Inh,RIOK3; [1],0%
same,%Inh,RIPK1; [1],0%
same,%Inh,RIPK2; [1],22%
same,%Inh,RIPK4; [1],14%
same,%Inh,RIPK5,0%
Cn1ccc2ncnc(Oc3ccc(Nc4nc5ccccc5[nH]4)cc3)c21,%Inh,PRKCQ; [1],0%
same,%Inh,PRKD1,44%
same,%Inh,PRKD2; [1],8%
same,%Inh,PRKD3; [1],0%
same,%Inh,PRKG1; [1],0%
same,%Inh,PRKG2; [1],0%
same,%Inh,PRKR; [1],0%
same,%Inh,PRKX; [1],3%
same,%Inh,PRP4; [1],25%
same,%Inh,PYK2; [1],41%
same,%Inh,QSK; [1],0%
same,%Inh,RAF1; [1],0%
same,%Inh,RET; [1],0%
same,%Inh,RIOK1; [1],0%
same,%Inh,RIOK2; [1],0%
same,%Inh,RIOK3; [1],0%
same,%Inh,RIPK1; [1],0%
same,%Inh,RIPK2; [1],0%
same,%Inh,RIPK4; [1],0%
same,%Inh,RIPK5,0%
